Laboratory results from PubChem BioAssay AID1159580 (chemical genetic matrix, 2015).
Among all 5,500 compounds or so, about 2,000 (36%) were called active. Roughly 18% stayed inconclusive and do not appear here. Cut-off read from the data, not from the text of the source: active = normalized growth mostly below about 0.91 (no sharp cut-off); inconclusive = no clear call, values can overlap the other calls; inactive = mostly above about 0.92. Some of the results follow.

Experiment: chemical genetic growth profiling, strain panel (AID 1159580);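 note: tested at 20 µM; growth read once vehicle control cultures reached saturation at 30 °C; 1 = growth at the plate median or of vehicle wells; lower values mean less growth of the strain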
Conditions: S. cerevisiae deletion strains, growth OD

Measured: normalized growth

COc1cc(-c2oc3cc(O)ccc3c(=O)c2O)ccc1O
active: locus YAL021C, strain ccr4, hits give low values 0.743 | locus YAL026C, strain drs2, hits give low values 0.873 | locus YBR023C, strain chs3, hits give low values 0.861 | locus YBR231C, strain swc5, hits give low values 0.826 | locus YBR279W, strain paf1, hits give low values 0.853 | locus YDR069C, strain doa4, hits give low values 0.774 | locus YDR137W, strain rgp1, hits give low values 0.763 | locus YDR195W, strain ref2 1.18 [resistant] | locus YDR334W, strain swr1, hits give low values 0.887 | locus YER015W, strain faa2, hits give low values 0.859 | locus YGL173C, strain kem1, hits give low values 0.86 | locus YGL253W, strain hxk2, hits give low values 0.833 | locus YHR013C, strain ard1, hits give low values 0.814 | locus YHR027C, strain rpn1, hits give low values 0.788 | locus YHR142W, strain chs7, hits give low values 0.827 | locus YJL164C, strain tpk1, hits give low values 0.829 | locus YJL166W, strain qcr8, hits give low values 0.895 | locus YJL187C, strain SWE1, hits give low values 0.885 | locus YLR027C, strain aat2, hits give low values 0.902 | locus YLR221C, strain rsa3, hits give low values 0.899 | locus YLR262C, strain YPT6 (second series), hits give low values 0.748 | locus YLR357W, strain rsc2, hits give low values 0.8 | locus YMR058W, strain fet3, hits give low values 0.306 | locus YMR231W, strain pep5, hits give low values 0.906 | locus YNL209W, strain ssb2, hits give low values 0.647 | locus YOR070C, strain gyp1, hits give low values 0.873 | locus YOR083W, strain WHI5, hits give low values 0.85 | locus YOR106W, strain vam3, hits give low values 0.567 | locus YOR270C, strain vph1, hits give low values 0.542 | locus YPL051W, strain arl3, hits give low values 0.744
inactive: locus YAL030W, strain snc1, hits give low values 0.977 | locus YBL061C, strain skt5, hits give low values 0.926 | locus YBR009C, strain hhf1, hits give low values 0.925 | locus YBR171W, strain sec66, hits give low values 1 | locus YCL011C, strain gbp2, hits give low values 0.942 | locus YCL016C, strain dcc1, hits give low values 0.961 | locus YCL061C, strain MRC1, hits give low values 0.993 | locus YCL069W, strain vba3, hits give low values 0.987 | locus YCR088W, strain abp1, hits give low values 1.02 | locus YDL005C, strain med2, hits give low values 1.03 | locus YDL040C, strain nat1, hits give low values 1.01 | locus YDR001C, strain nth1, hits give low values 1.02 | locus YDR159W, strain sac3, hits give low values 1.06 | locus YDR297W, strain sur2, hits give low values 0.958 | locus YDR335W, strain msn5, hits give low values 0.971 | locus YDR392W, strain spt3, hits give low values 0.868 | locus YEL003W, strain gim4, hits give low values 0.961 | locus YEL037C, strain rad23, hits give low values 0.972 | locus YEL061C, strain CIN8 (second series), hits give low values 1 | locus YER016W, strain bim1, hits give low values 0.986 | locus YER111C, strain swi4, hits give low values 0.979 | locus YER155C, strain BEM2 (second series), hits give low values 0.977 | locus YFR010W, strain ubp6, hits give low values 0.906 | locus YGL167C, strain pmr1, hits give low values 0.995 | locus YGL227W, strain vid30, hits give low values 1.04 | locus YGL240W, strain doc1, hits give low values 1.04 | locus YJL092W, strain hpr5, hits give low values 1.01 | locus YJL095W, strain BCK1 (second series), hits give low values 0.967 | locus YJL115W, strain asf1, hits give low values 1.01 | locus YJL129C, strain trk1, hits give low values 0.911 | locus YJL154C, strain vps35, hits give low values 1 | locus YKL160W, strain elf1, hits give low values 0.912 | locus YKR026C, strain gcn3, hits give low values 1.02 | locus YKR091W, strain srl3, hits give low values 1 | locus YLL001W, strain dnm1, hits give low values 0.959 | locus YLL026W, hits give low values 0.954 | locus YLL041C, strain sdh2, hits give low values 0.994 | locus YLR258W, strain gsy2, hits give low values 0.935 | locus YLR320W, strain mms22, hits give low values 0.9 | locus YLR342W, strain FKS1, hits give low values 0.966 | locus YLR370C, strain arc18, hits give low values 0.96 | locus YLR384C, strain iki3, hits give low values 0.987 | locus YML120C, strain ndi1, hits give low values 0.975 | locus YMR125W, strain sto1, hits give low values 1.11 | locus YMR129W, hits give low values 0.998 | locus YMR205C, strain PFK2, hits give low values 0.926 | locus YNL071W, strain lat1, hits give low values 0.96 | locus YNL248C, strain rpa49, hits give low values 0.968 | locus YNL322C, strain KRE1 (second series), hits give low values 1.03 | locus YNR049C, strain mso1, hits give low values 1 | locus YOR001W, strain rrp6, hits give low values 0.917 | locus YOR080W, strain dia2, hits give low values 1 | locus YOR265W, strain rbl2, hits give low values 0.968 | locus YOR290C, strain snf2, hits give low values 0.888 | locus YPL078C, strain atp4, hits give low values 0.927 | locus YPL106C, strain sse1, hits give low values 0.935 | locus YPL240C, strain hsp82, hits give low values 0.972
